# Measurements published in ChEMBL document CHEMBL2218924, “A broad activity screen in support of a chemogenomic map for kinase signalling research and drug discovery” (Biochem J, 2013).
# What was measured:
# [1] = biological target: T1, Ephrin type-A receptor 3 (Homo sapiens) (UniProt P29320); conditions: at 10 µM
# T1 sequence (whole entry): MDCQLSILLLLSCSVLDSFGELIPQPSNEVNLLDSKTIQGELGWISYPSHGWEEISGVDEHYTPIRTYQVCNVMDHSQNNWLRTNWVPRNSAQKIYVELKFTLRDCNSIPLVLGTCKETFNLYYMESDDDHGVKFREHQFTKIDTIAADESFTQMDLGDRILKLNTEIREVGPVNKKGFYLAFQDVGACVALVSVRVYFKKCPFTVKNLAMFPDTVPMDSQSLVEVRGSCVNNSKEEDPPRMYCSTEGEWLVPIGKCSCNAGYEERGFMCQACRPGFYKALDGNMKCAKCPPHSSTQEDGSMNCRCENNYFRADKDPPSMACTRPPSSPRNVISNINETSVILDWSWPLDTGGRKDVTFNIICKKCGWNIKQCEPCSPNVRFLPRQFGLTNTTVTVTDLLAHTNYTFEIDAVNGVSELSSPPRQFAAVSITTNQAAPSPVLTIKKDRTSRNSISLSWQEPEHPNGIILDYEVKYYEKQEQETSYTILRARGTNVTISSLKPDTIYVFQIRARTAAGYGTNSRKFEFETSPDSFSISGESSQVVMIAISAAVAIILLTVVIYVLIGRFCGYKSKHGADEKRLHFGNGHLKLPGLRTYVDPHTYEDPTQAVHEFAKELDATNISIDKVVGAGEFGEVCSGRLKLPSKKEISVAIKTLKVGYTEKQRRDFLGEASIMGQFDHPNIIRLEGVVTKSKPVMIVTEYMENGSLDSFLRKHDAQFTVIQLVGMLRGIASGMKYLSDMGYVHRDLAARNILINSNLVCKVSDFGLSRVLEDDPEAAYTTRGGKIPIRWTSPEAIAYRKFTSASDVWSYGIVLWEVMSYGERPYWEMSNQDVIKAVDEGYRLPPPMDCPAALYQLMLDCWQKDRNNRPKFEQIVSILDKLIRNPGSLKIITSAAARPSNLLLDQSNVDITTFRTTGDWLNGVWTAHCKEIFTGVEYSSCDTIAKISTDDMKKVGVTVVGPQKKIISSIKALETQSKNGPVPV
# [2] = biological target: Ephrin type-A receptor 4 (Homo sapiens) (UniProt P54764); conditions: at 1 µM
# [3] = biological target: Ephrin type-A receptor 4 (Homo sapiens) (UniProt P54764); conditions: at 10 µM
# [4] = biological target: Ephrin type-A receptor 5 (Homo sapiens) (UniProt P54756); conditions: at 1 µM
# [5] = biological target: Ephrin type-A receptor 5 (Homo sapiens) (UniProt P54756); conditions: at 10 µM
# [6] = biological target: Ephrin type-A receptor 7 (Homo sapiens) (UniProt Q15375); conditions: at 1 µM
# [7] = biological target: Ephrin type-A receptor 7 (Homo sapiens) (UniProt Q15375); conditions: at 10 µM
# [8] = biological target: T2, Ephrin type-A receptor 8 (Homo sapiens) (UniProt P29322); conditions: at 1 µM
# T2 sequence (whole entry): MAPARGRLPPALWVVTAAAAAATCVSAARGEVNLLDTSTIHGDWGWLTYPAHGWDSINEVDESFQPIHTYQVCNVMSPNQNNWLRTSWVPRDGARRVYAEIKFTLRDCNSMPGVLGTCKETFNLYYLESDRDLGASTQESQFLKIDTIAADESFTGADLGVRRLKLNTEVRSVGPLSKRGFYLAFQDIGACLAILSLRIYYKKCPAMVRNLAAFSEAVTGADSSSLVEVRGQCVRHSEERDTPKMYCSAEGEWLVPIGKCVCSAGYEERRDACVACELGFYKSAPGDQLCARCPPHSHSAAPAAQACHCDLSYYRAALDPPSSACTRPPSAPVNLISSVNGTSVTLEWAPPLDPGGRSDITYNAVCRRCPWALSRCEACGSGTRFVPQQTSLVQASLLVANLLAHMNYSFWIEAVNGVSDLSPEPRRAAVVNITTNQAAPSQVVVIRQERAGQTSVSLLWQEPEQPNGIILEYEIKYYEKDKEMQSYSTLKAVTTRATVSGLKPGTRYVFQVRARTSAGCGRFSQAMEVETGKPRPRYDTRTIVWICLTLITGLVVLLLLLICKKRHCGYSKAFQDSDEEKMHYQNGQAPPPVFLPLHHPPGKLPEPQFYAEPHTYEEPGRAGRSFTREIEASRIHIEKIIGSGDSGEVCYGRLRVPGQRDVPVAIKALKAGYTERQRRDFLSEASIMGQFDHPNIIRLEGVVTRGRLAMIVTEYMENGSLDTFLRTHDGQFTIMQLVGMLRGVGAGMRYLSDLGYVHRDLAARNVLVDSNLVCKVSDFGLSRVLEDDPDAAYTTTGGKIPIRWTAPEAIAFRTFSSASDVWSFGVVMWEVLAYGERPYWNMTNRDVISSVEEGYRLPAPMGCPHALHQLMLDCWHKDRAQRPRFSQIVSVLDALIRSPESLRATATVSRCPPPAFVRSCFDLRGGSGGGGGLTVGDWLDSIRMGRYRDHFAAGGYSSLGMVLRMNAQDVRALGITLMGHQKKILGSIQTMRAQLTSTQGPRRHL
# [9] = biological target: T2, Ephrin type-A receptor 8 (Homo sapiens); conditions: at 10 µM
# Sequence of Ephrin type-A receptor 5 (Homo sapiens) (P54756 whole entry): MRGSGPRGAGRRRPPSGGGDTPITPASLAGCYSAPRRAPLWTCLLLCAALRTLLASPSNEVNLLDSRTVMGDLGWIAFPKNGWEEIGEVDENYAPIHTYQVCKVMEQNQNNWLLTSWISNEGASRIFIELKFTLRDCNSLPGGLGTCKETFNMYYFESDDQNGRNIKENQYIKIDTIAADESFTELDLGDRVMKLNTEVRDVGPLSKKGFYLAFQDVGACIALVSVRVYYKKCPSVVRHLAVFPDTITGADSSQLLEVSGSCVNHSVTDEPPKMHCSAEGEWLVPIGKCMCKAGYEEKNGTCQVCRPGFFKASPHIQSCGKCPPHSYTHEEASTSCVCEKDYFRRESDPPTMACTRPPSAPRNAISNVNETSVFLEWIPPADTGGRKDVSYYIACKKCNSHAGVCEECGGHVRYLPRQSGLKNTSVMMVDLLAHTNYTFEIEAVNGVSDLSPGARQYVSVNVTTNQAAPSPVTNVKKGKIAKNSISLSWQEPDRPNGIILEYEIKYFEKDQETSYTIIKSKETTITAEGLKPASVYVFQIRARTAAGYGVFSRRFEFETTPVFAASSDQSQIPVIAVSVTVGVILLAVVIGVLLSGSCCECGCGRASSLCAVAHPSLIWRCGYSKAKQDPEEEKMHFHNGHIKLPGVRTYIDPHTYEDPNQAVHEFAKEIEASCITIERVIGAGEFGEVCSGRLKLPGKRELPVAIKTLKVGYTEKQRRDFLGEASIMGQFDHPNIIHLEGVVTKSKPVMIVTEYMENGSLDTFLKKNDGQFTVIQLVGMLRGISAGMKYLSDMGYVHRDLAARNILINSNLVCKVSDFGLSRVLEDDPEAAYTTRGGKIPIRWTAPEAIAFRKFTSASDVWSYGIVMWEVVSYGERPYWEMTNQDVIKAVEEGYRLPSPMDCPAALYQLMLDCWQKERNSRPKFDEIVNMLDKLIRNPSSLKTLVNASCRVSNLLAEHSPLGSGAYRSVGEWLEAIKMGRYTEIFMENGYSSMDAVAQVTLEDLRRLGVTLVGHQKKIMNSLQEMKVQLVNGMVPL
# Sequence of Ephrin type-A receptor 4 (Homo sapiens) (P54764 whole entry): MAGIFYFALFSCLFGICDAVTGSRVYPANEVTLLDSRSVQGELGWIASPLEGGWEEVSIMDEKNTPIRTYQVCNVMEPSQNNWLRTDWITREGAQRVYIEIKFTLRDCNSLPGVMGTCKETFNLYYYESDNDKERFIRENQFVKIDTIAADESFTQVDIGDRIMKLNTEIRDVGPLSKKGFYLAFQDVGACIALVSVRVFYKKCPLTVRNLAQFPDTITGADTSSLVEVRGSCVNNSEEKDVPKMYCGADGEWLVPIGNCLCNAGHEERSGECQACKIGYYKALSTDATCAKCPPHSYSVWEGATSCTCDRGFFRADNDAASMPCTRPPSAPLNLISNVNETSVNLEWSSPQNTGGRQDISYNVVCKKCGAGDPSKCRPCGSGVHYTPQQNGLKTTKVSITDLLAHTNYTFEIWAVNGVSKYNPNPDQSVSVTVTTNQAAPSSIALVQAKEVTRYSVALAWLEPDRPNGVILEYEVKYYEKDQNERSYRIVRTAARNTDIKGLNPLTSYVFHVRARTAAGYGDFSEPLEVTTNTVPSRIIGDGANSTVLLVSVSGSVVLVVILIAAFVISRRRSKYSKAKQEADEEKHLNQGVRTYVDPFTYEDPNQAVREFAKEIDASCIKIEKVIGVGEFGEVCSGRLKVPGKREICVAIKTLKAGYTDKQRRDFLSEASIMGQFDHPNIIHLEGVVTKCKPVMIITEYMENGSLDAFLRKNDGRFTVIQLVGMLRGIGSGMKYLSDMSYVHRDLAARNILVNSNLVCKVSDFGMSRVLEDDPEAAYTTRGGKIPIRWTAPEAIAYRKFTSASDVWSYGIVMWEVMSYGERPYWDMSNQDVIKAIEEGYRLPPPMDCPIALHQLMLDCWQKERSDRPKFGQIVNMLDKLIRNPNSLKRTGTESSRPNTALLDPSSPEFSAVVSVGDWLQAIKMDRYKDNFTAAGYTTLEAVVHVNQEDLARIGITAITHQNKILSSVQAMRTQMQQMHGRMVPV
# Sequence of Ephrin type-A receptor 7 (Homo sapiens) (Q15375 28-998 limits assumed): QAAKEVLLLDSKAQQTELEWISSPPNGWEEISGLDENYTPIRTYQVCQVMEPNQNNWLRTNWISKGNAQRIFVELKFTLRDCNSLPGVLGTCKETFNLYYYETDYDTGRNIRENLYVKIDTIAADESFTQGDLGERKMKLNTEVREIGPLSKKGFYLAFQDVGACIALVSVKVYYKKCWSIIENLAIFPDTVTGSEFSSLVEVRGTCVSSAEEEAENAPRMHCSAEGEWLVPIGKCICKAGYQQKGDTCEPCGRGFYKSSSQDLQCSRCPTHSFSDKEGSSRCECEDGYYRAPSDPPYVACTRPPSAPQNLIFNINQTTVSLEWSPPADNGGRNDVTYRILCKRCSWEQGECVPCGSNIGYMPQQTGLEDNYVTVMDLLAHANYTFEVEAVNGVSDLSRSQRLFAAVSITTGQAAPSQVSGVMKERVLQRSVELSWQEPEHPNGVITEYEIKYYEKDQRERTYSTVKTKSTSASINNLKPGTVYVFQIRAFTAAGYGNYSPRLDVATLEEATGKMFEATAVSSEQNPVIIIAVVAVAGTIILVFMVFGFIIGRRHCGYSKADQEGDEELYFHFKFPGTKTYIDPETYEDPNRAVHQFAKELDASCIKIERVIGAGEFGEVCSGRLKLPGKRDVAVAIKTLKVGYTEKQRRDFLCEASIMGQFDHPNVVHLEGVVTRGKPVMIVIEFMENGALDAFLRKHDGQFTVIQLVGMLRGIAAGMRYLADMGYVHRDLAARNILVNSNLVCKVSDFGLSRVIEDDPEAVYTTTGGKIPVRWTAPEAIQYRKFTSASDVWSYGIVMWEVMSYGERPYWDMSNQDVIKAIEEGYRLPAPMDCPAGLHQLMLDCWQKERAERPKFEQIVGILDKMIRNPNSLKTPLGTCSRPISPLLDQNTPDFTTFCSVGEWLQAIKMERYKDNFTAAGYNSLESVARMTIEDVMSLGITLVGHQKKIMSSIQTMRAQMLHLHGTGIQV
smiles,measurement,setting,value
CCCC(=O)Oc1ccc2[nH]c(C(=O)c3cc4ccccc4[nH]3)cc2c1,residual activity,[1],105%
same,residual activity,[2],105%
same,residual activity,[3],91%
same,residual activity,[4],107%
same,residual activity,[5],99%
same,residual activity,[6],96%
same,residual activity,[7],86%
same,residual activity,[8],92%
same,residual activity,[9],98%
